This note sets out measurements from article PMC7862700, “An all-to-all approach to the identification of sequence-specific readers for epigenetic DNA modifications on cytosine”.

Holding throughout (assay): DAPPL (digital affinity profiling via proximity ligation, sequencing); 10 mM Tris-HCl pH 7.5, 50 mM NaCl, 1 mM DTT, 4% glycerol, room temperature, 30 min; GST-TFs on glutathione beads, 16-mer random dsDNA library, 0.1% formaldehyde crosslink after washing; high values mean tight binding
The target of one experiment is T1, FEV (Homo sapiens, UniProt Q99581 1-238).
T1 sequence: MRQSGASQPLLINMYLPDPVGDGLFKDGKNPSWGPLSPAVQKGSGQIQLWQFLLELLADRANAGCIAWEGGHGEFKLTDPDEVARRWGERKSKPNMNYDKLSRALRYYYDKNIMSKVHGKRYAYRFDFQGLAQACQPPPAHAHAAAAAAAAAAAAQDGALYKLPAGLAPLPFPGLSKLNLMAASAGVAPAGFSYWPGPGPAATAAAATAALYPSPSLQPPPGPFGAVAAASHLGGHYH
To be noted: protein: recombinant; tags: N-terminal GST; dsDNA, one strand shown. The method, boiled down:
(§1)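 Human transcription factors fused to GST were expressed in yeast, captured on glutathione beads, given DNA barcodes and pooled with a GST-only negative control. Pools were incubated with 200 nmole of a 16-mer random double-stranded DNA library in Tris/NaCl/DTT/glycerol buffer at room temperature for 30 min. They were then washed, crosslinked with 0.1% formaldehyde, proximity-ligated (BsaI/T4 ligase, 1 h, 37 °C), PCR-amplified and sequenced on an Illumina NextSeq500. Binding signal is each 6-mer's read frequency for a factor divided by its frequency for the GST control.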

A further experiment deals with ETV5 (Homo sapiens, UniProt P41161 1-510). As to conditions: protein: recombinant; tags: N-terminal GST; dsDNA, one strand shown. The procedure, abridged: as §1
Sequence of ETV5 (P41161 whole entry): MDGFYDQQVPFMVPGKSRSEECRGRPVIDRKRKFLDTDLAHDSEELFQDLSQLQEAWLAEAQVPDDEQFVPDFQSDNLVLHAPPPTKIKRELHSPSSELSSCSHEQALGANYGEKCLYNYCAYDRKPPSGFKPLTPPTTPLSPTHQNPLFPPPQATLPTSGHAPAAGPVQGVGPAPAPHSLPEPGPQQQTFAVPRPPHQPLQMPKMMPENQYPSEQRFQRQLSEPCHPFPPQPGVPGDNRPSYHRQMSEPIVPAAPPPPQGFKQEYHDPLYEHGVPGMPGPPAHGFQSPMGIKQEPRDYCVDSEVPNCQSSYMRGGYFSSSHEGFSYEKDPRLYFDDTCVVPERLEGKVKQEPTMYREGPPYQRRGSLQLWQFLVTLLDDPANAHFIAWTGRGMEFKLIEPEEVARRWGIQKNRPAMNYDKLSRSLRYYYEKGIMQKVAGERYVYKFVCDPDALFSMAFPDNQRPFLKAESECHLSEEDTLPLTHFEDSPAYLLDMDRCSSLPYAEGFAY
Another experiment has as its target HSF1 (Homo sapiens, UniProt Q00613 1-529). As to conditions: protein: recombinant; tags: N-terminal GST; chain copies: 3; dsDNA, one strand shown. The procedure, abridged:
as §1

The target in the next experiment is T2, SPIC (Homo sapiens, UniProt Q8N5J4 1-248).
T2 sequence: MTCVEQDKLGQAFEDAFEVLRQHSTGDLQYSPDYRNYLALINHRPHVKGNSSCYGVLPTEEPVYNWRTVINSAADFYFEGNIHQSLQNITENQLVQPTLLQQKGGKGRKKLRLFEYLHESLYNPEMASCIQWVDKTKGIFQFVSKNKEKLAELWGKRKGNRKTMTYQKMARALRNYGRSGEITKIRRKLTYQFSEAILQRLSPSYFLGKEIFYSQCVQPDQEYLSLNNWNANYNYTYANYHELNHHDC
To be noted: protein: recombinant; tags: N-terminal GST; dsDNA, one strand shown. The method, boiled down: as §1

In a further experiment the target is ELF4 (Homo sapiens, UniProt Q99607 1-663). To be noted: protein: recombinant; tags: N-terminal GST; dsDNA, one strand shown. The procedure, abridged: as §1
Sequence of ELF4 (Q99607 whole entry): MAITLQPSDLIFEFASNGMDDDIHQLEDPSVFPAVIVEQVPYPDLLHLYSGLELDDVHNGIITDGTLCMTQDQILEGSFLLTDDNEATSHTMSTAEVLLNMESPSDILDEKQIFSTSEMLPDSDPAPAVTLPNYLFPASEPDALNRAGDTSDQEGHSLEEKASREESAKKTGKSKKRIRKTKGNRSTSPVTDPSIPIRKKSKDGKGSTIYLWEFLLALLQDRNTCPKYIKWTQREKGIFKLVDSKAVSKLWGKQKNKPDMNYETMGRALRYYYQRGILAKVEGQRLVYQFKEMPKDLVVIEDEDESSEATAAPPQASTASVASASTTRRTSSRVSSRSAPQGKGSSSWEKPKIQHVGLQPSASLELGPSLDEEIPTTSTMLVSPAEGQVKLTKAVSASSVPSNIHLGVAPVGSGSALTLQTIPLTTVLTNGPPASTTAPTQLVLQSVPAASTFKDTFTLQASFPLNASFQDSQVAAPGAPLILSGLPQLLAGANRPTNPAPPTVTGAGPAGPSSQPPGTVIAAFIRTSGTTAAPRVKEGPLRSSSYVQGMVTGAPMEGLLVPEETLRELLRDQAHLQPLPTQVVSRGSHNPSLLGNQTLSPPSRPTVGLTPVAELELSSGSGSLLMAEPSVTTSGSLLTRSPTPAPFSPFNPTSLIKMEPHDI
The target in the next experiment is T3, ELK4 (Homo sapiens, UniProt P28324-2 1-405).
T3 sequence: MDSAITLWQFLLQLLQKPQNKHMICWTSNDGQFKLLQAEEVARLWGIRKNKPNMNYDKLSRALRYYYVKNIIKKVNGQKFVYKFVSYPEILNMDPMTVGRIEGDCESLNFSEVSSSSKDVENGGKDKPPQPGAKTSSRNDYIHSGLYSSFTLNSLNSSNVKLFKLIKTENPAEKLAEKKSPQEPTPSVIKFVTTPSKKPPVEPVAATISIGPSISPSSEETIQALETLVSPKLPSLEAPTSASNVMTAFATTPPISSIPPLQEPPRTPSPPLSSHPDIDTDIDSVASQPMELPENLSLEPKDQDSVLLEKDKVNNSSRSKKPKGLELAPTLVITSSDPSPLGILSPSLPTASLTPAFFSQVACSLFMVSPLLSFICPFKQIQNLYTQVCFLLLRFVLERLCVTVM
To be noted: protein: recombinant; tags: N-terminal GST; dsDNA, one strand shown. The procedure, abridged:
as §1

The target of another experiment is T4, ETV2 (Homo sapiens, UniProt O00321 1-342).
T4 sequence: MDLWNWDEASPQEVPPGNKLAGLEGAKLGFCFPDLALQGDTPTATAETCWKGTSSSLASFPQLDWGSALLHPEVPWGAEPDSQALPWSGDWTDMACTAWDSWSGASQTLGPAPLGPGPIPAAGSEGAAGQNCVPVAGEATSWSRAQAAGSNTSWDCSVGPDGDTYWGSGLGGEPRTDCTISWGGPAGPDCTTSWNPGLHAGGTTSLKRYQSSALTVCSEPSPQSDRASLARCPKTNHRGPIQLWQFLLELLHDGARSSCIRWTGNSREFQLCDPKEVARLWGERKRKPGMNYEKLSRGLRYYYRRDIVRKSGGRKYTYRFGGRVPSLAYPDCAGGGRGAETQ
As to conditions: protein: recombinant; tags: N-terminal GST; dsDNA, one strand shown. The procedure, abridged:
as §1

For a further experiment, the target named is T5, ELF3 (Homo sapiens, UniProt P78545 1-371).
T5 sequence: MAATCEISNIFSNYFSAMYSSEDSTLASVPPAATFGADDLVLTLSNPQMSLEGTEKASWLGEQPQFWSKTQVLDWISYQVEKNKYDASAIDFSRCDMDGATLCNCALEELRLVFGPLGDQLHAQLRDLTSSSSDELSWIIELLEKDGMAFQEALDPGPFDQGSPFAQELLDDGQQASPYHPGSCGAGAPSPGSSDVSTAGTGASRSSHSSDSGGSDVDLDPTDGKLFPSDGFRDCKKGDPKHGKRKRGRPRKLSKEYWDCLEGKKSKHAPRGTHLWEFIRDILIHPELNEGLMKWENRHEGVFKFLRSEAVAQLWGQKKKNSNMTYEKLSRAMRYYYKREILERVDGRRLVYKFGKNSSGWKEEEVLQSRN
As to conditions: protein: recombinant; tags: N-terminal GST; dsDNA, one strand shown. The procedure, abridged:
as §1

Another experiment addresses CRX (Homo sapiens, UniProt O43186 1-299). To be noted: protein: recombinant; tags: N-terminal GST; dsDNA, one strand shown. The method, boiled down: as §1
In a further experiment the target is ETV1 (Homo sapiens, UniProt P50549 1-477). As to conditions: protein: recombinant; tags: N-terminal GST; dsDNA, one strand shown. The procedure, abridged: as §1
Sequence of ETV1 (P50549 whole entry): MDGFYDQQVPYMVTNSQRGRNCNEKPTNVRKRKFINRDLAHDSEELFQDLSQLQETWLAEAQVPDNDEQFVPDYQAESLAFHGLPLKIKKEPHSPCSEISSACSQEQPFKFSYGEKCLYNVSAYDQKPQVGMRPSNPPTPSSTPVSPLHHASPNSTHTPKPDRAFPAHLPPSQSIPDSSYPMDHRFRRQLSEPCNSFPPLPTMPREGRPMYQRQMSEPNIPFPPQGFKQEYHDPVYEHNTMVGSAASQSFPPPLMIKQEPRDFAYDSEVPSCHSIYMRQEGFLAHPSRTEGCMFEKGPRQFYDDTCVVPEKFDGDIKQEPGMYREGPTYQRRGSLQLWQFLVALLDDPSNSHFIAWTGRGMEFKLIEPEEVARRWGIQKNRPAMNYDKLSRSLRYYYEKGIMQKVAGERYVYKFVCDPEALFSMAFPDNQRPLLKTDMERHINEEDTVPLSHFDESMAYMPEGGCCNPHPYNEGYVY
In a further experiment the target is T6, ERF (Homo sapiens, UniProt P50548 1-548).
T6 sequence: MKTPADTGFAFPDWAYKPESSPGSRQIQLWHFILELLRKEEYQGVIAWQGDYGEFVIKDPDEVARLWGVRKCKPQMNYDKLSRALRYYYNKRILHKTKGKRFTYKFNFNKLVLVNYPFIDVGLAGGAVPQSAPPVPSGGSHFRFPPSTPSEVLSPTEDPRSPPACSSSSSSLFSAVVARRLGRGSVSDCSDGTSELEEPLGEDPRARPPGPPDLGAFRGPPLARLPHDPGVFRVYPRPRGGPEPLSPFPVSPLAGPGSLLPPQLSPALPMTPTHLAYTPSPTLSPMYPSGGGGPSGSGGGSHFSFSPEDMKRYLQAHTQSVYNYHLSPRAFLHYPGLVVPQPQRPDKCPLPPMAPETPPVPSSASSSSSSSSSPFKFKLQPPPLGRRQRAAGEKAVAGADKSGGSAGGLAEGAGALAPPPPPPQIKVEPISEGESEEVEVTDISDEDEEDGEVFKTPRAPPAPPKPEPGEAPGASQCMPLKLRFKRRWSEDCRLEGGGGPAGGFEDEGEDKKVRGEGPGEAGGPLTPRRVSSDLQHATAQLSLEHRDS
As to conditions: protein: recombinant; tags: N-terminal GST; dsDNA, one strand shown. The method, boiled down:
as §1

Another experiment addresses T7, ETV3L (Homo sapiens, UniProt Q6ZN32 1-361).
T7 sequence: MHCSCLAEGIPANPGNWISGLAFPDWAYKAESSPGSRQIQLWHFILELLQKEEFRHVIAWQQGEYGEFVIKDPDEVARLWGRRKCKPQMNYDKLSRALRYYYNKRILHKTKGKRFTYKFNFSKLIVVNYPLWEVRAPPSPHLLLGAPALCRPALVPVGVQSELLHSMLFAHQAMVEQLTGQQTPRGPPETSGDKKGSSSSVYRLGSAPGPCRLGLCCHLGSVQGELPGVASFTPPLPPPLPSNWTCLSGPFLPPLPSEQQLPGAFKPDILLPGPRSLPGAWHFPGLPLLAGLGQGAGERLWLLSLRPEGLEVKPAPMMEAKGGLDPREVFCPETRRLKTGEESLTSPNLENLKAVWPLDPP
To be noted: protein: recombinant; tags: N-terminal GST; dsDNA, one strand shown. The method, boiled down:
as §1

The target of a further experiment is T8, ETS2 (Homo sapiens, UniProt P15036 1-469).
T8 sequence: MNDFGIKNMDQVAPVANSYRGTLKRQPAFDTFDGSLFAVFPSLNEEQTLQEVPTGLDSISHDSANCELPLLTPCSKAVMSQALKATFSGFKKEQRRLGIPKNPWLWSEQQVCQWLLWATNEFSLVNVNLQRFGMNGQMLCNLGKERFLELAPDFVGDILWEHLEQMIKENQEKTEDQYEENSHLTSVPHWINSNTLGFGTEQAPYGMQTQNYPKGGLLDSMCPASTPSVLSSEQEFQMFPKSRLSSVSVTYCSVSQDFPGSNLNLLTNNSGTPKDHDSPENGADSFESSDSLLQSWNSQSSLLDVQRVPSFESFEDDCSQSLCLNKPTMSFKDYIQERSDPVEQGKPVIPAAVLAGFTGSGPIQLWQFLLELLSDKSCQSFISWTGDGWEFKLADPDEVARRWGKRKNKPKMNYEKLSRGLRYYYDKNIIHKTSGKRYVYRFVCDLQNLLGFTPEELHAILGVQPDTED
To be noted: protein: recombinant; tags: N-terminal GST; dsDNA, one strand shown. The procedure, abridged: as §1

For a further experiment, the target named is T9, SPDEF (Homo sapiens, UniProt O95238 1-335).
T9 sequence: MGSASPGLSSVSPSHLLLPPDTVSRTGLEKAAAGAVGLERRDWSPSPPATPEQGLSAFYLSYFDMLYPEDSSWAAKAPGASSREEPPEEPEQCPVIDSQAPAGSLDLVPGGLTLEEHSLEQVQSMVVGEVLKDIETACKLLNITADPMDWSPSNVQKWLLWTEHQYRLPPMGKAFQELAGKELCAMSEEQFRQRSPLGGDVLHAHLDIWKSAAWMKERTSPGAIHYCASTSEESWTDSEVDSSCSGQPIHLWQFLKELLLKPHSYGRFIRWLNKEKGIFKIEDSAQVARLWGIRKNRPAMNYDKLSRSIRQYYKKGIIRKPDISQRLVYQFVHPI
As to conditions: protein: recombinant; tags: N-terminal GST; dsDNA, one strand shown. The procedure, abridged: as §1

Another experiment concerns the target T10, ETV7 (Homo sapiens, UniProt Q9Y603 1-341).
T10 sequence: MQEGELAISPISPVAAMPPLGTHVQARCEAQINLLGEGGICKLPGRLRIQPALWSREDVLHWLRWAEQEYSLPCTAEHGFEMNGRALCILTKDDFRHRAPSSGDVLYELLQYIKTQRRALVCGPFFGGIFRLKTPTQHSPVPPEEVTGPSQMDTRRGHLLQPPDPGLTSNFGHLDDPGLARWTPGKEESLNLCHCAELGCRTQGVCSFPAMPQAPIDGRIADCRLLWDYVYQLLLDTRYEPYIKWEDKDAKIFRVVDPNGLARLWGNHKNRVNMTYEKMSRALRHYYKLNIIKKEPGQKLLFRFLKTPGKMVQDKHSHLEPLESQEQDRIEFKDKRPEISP
As to conditions: protein: recombinant; tags: N-terminal GST; dsDNA, one strand shown. The method, boiled down: as §1

Another experiment deals with T11, ELF5 (Homo sapiens, UniProt Q9UKW6-2 1-255).
T11 sequence: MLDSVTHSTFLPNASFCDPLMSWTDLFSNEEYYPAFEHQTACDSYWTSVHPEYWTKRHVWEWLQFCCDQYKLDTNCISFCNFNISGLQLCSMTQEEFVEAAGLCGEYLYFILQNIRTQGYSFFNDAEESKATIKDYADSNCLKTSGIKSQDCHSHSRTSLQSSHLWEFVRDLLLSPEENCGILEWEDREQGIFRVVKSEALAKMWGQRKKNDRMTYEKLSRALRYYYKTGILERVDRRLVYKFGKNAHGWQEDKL
To be noted: protein: recombinant; tags: N-terminal GST; dsDNA, one strand shown. The method, boiled down: as §1

For a further experiment, the target named is T12, ETV3 (Homo sapiens, UniProt P41162-2 1-143).
T12 sequence: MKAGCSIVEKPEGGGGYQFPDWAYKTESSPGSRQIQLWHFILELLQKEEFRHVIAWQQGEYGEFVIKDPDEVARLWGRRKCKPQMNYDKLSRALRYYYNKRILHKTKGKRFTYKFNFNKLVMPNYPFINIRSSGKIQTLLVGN
As to conditions: protein: recombinant; tags: N-terminal GST; dsDNA, one strand shown. The method, boiled down: as §1

Sequence of HSF1 (Q00613 whole entry): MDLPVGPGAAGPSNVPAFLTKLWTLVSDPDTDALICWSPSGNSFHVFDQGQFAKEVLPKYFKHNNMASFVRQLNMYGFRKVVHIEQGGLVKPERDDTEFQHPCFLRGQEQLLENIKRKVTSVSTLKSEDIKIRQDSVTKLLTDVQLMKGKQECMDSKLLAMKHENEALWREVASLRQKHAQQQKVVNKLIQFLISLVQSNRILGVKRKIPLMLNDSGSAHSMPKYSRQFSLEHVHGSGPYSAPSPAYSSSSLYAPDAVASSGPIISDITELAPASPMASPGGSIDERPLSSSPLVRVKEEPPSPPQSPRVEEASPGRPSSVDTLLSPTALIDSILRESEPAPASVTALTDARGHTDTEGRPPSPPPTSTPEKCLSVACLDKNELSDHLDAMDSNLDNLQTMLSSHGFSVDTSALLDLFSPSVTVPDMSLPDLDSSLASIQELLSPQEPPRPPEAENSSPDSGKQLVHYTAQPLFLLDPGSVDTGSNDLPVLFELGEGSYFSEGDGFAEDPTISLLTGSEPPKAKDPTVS
Sequence of CRX (O43186 whole entry): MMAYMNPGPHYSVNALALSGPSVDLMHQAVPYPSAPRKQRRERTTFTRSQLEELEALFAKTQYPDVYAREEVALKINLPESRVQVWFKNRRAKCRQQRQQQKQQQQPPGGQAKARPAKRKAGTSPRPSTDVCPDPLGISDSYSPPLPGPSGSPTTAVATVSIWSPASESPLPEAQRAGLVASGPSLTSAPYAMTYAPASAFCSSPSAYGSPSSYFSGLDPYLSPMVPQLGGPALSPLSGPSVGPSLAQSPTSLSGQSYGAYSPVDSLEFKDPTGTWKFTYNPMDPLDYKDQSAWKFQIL

Regarding GGTCTT, the binding signal with FEV was 1.07 fold enrichment (6-mer frequency, TF over GST control); with ETV5, 1.14 fold enrichment (6-mer frequency, TF over GST control); with HSF1, 1.05 fold enrichment (6-mer frequency, TF over GST control); in the experiment with SPIC, 1.02 fold enrichment (6-mer frequency, TF over GST control); with ELF4, 1.15 fold enrichment (6-mer frequency, TF over GST control); in the experiment with ELK4 it was 1.11 fold enrichment (6-mer frequency, TF over GST control). For the same sequence, the binding signal was 1.08 fold enrichment (6-mer frequency, TF over GST control) with ETV2; 1.04 fold enrichment (6-mer frequency, TF over GST control) with ELF3; 1.15 fold enrichment (6-mer frequency, TF over GST control) with CRX; 1.11 fold enrichment (6-mer frequency, TF over GST control) in the experiment with ETV1; 1.22 fold enrichment (6-mer frequency, TF over GST control) with ERF; 1.07 fold enrichment (6-mer frequency, TF over GST control) in the experiment with ETV3L. Also, the binding signal with ETS2 is 1.23 fold enrichment (6-mer frequency, TF over GST control); with SPDEF it was 1.12 fold enrichment (6-mer frequency, TF over GST control); with ETV7 it was 1.19 fold enrichment (6-mer frequency, TF over GST control); with ELF5, 1.2 fold enrichment (6-mer frequency, TF over GST control); in the experiment with ETV3 it was 1.16 fold enrichment (6-mer frequency, TF over GST control).
